Measured values taken from the supplement of paper PMC4466140.
± gives the standard deviation of the averaged measurements.

B1: unnamed (peptide)
chain: VSKLRSPNTPRRLRK

Molecular target: AgAbp1
Experiment: SPOT peptide array binding signal intensity (averaged, normalized) (arbitrary units (background-subtracted, floor 0; scale differs between SH3 domains)); higher = stronger binding of the SH3 domain to the peptide
Method in brief: (§1)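 Four yeast species supplied the SH3 domains, which were expressed as GST fusions in E. coli BL21(DE3) and purified on glutathione Sepharose. Incubation with cellulose membranes carrying synthetic 15-mer peptides, cysteines exchanged for serines, ran overnight at 4°C at 10 μg/ml in TBS-based blocking buffer. Binding signal is reported as normalized, background-subtracted spot intensity averaged over replicates, in arbitrary units not shared between domains.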

Binder	SPOT peptide array binding signal intensity
B1	210 ± 71

Molecular target: AgBbc1
Experiment: as above
Method in brief: as §1

Binder	SPOT peptide array binding signal intensity
B1	284 ± 140

Molecular target: AgBem1-D1
Experiment: as above
Method in brief: as §1

Binder	SPOT peptide array binding signal intensity
B1	116 ± 54

Molecular target: AgBzz1-D1
Experiment: as above
Method in brief: as §1

Binder	SPOT peptide array binding signal intensity
B1	65.5 ± 29

Molecular target: AgBzz1-D2
Experiment: as above
Method in brief: as §1

Binder	SPOT peptide array binding signal intensity
B1	44.8 ± 5.3

Molecular target: AgCyk3
Experiment: as above
Method in brief: as §1

Binder	SPOT peptide array binding signal intensity
B1	7 ± 0.71

Molecular target: AgFus1
Experiment: as above
Method in brief: as §1

Binder	SPOT peptide array binding signal intensity
B1	192 ± 110

Molecular target: AgHof1
Experiment: as above
Method in brief: as §1

Binder	SPOT peptide array binding signal intensity
B1	68 ± 14

Molecular target: AgHse1
Experiment: as above
Method in brief: as §1

Binder	SPOT peptide array binding signal intensity
B1	352 ± 230

Molecular target: AgLsb1
Experiment: as above
Method in brief: as §1

Binder	SPOT peptide array binding signal intensity
B1	3.38 ± 4.1

Molecular target: AgLsb4
Experiment: as above
Method in brief: as §1

Binder	SPOT peptide array binding signal intensity
B1	48.8 ± 16

Molecular target: AgMyo5
Experiment: as above
Method in brief: as §1

Binder	SPOT peptide array binding signal intensity
B1	2.75 ± 2.5

Molecular target: AgNbp2
Experiment: as above
Method in brief: as §1

Binder	SPOT peptide array binding signal intensity
B1	84.2 ± 8.8

Molecular target: AgRvs167
Experiment: as above
Method in brief: as §1

Binder	SPOT peptide array binding signal intensity
B1	9.83 ± 2.1

Molecular target: AgSho1
Experiment: as above
Method in brief: as §1

Binder	SPOT peptide array binding signal intensity
B1	13 ± 2.8

Molecular target: AgSla1-D1-D2
Experiment: as above
Method in brief: as §1

Binder	SPOT peptide array binding signal intensity
B1	334 ± 170

Molecular target: AgSla1-D3
Experiment: as above
Method in brief: as §1

Binder	SPOT peptide array binding signal intensity
B1	8.88 ± 5.8

Molecular target: CaAbp1-D1
Experiment: as above
Method in brief: as §1

Binder	SPOT peptide array binding signal intensity
B1	897 ± 89

Molecular target: CaAbp1-D2
Experiment: as above
Method in brief: as §1

Binder	SPOT peptide array binding signal intensity
B1	576 ± 100

Molecular target: CaBbc1
Experiment: as above
Method in brief: as §1

Binder	SPOT peptide array binding signal intensity
B1	863 ± 130

Molecular target: CaBem1-D1
Experiment: as above
Method in brief: as §1

Binder	SPOT peptide array binding signal intensity
B1	64 ± 8.5

Molecular target: CaBzz1-D1
Experiment: as above
Method in brief: as §1

Binder	SPOT peptide array binding signal intensity
B1	156 ± 7.4

Molecular target: CaBzz1-D2
Experiment: as above
Method in brief: as §1

Binder	SPOT peptide array binding signal intensity
B1	146 ± 120

Molecular target: CaCyk3
Experiment: as above
Method in brief: as §1

Binder	SPOT peptide array binding signal intensity
B1	47.2 ± 1.1

Molecular target: CaFus1
Experiment: as above
Method in brief: as §1

Binder	SPOT peptide array binding signal intensity
B1	230 ± 22

Molecular target: CaHof1
Experiment: as above
Method in brief: as §1

Binder	SPOT peptide array binding signal intensity
B1	0.5 ± 0.71

Molecular target: CaHse1
Experiment: as above
Method in brief: as §1

Binder	SPOT peptide array binding signal intensity
B1	4.62 ± 3.4

Molecular target: CaLsb1
Experiment: as above
Method in brief: as §1

Binder	SPOT peptide array binding signal intensity
B1	0.75 ± 0.35

Molecular target: CaLsb4
Experiment: as above
Method in brief: as §1

Binder	SPOT peptide array binding signal intensity
B1	778 ± 490

Molecular target: CaMyo5
Experiment: as above
Method in brief: as §1

Binder	SPOT peptide array binding signal intensity
B1	3.38 ± 0.18

Molecular target: CaNbp2
Experiment: as above
Method in brief: as §1

Binder	SPOT peptide array binding signal intensity
B1	166 ± 86

Molecular target: CaRvs167
Experiment: as above
Method in brief: as §1

Binder	SPOT peptide array binding signal intensity
B1	23.8 ± 10

Molecular target: CaRvs167-3
Experiment: as above
Method in brief: as §1

Binder	SPOT peptide array binding signal intensity
B1	28.2 ± 2.5

Molecular target: CaSho1
Experiment: as above
Method in brief: as §1

Binder	SPOT peptide array binding signal intensity
B1	131 ± 3.9

Molecular target: CaSla1-D1-D2
Experiment: as above
Method in brief: as §1

Binder	SPOT peptide array binding signal intensity
B1	270 ± 140

Molecular target: CaSla1-D3
Experiment: as above
Method in brief: as §1

Binder	SPOT peptide array binding signal intensity
B1	3.88 ± 0.53

Molecular target: ScAbp1
Experiment: as above
Method in brief: as §1

Binder	SPOT peptide array binding signal intensity
B1	41 ± 23

Molecular target: ScBbc1
Experiment: as above
Method in brief: as §1

Binder	SPOT peptide array binding signal intensity
B1	266 ± 81

Molecular target: ScBem1-D1
Experiment: as above
Method in brief: as §1

Binder	SPOT peptide array binding signal intensity
B1	25.2 ± 17

Molecular target: ScBzz1-D1
Experiment: as above
Method in brief: as §1

Binder	SPOT peptide array binding signal intensity
B1	23 ± 9.9

Molecular target: ScBzz1-D2
Experiment: as above
Method in brief: as §1

Binder	SPOT peptide array binding signal intensity
B1	9.25 ± 3.9

Molecular target: ScCyk3
Experiment: as above
Method in brief: as §1

Binder	SPOT peptide array binding signal intensity
B1	110 ± 25

Molecular target: ScFus1
Experiment: as above
Method in brief: as §1

Binder	SPOT peptide array binding signal intensity
B1	143 ± 42

Molecular target: ScHof1
Experiment: as above
Method in brief: as §1

Binder	SPOT peptide array binding signal intensity
B1	≤ 0

Molecular target: ScHse1
Experiment: as above
Method in brief: as §1

Binder	SPOT peptide array binding signal intensity
B1	701 ± 130

Molecular target: ScLsb1
Experiment: as above
Method in brief: as §1

Binder	SPOT peptide array binding signal intensity
B1	33.2 ± 7.8

Molecular target: ScLsb2
Experiment: as above
Method in brief: as §1

Binder	SPOT peptide array binding signal intensity
B1	11.8 ± 1.1

Molecular target: ScLsb3
Experiment: as above
Method in brief: as §1

Binder	SPOT peptide array binding signal intensity
B1	2420 ± 260

Molecular target: ScLsb4
Experiment: as above
Method in brief: as §1

Binder	SPOT peptide array binding signal intensity
B1	70.5 ± 9.2

Molecular target: ScMyo3
Experiment: as above
Method in brief: as §1

Binder	SPOT peptide array binding signal intensity
B1	2.62 ± 2.3

Molecular target: ScMyo5
Experiment: as above
Method in brief: as §1

Binder	SPOT peptide array binding signal intensity
B1	2.88 ± 1.9

Molecular target: ScNbp2
Experiment: as above
Method in brief: as §1

Binder	SPOT peptide array binding signal intensity
B1	275 ± 49

Molecular target: ScPex13
Experiment: as above
Method in brief: as §1

Binder	SPOT peptide array binding signal intensity
B1	8.5 ± 12

Molecular target: ScRvs167
Experiment: as above
Method in brief: as §1

Binder	SPOT peptide array binding signal intensity
B1	230.2 ± 2.2

Molecular target: ScSho1
Experiment: as above
Method in brief: as §1

Binder	SPOT peptide array binding signal intensity
B1	258 ± 32

Molecular target: ScSla1-D1-D2
Experiment: as above
Method in brief: as §1

Binder	SPOT peptide array binding signal intensity
B1	953 ± 160

Molecular target: ScSla1-D3
Experiment: as above
Method in brief: as §1

Binder	SPOT peptide array binding signal intensity
B1	36.2 ± 41

Molecular target: SpAbp1-D1
Experiment: as above
Method in brief: as §1

Binder	SPOT peptide array binding signal intensity
B1	384 ± 320

Molecular target: SpBbc1
Experiment: as above
Method in brief: as §1

Binder	SPOT peptide array binding signal intensity
B1	5.75 ± 1.1

Molecular target: SpBzz1-D1
Experiment: as above
Method in brief: as §1

Binder	SPOT peptide array binding signal intensity
B1	236 ± 150

Molecular target: SpBzz1-D2
Experiment: as above
Method in brief: as §1

Binder	SPOT peptide array binding signal intensity
B1	≤ 0

Molecular target: SpCyk3
Experiment: as above
Method in brief: as §1

Binder	SPOT peptide array binding signal intensity
B1	5.75 ± 4.6

Molecular target: SpHof1
Experiment: as above
Method in brief: as §1

Binder	SPOT peptide array binding signal intensity
B1	183 ± 6

Molecular target: SpHof1-2
Experiment: as above
Method in brief: as §1

Binder	SPOT peptide array binding signal intensity
B1	17 ± 8.5

Molecular target: SpHof1-3
Experiment: as above
Method in brief: as §1

Binder	SPOT peptide array binding signal intensity
B1	319 ± 74

Molecular target: SpHse1
Experiment: as above
Method in brief: as §1

Binder	SPOT peptide array binding signal intensity
B1	172 ± 74

Molecular target: SpLsb1
Experiment: as above
Method in brief: as §1

Binder	SPOT peptide array binding signal intensity
B1	33.8 ± 4.6

Molecular target: SpLsb4
Experiment: as above
Method in brief: as §1

Binder	SPOT peptide array binding signal intensity
B1	2990 ± 950

Molecular target: SpMyo1
Experiment: as above
Method in brief: as §1

Binder	SPOT peptide array binding signal intensity
B1	3.25 ± 2.5

Molecular target: SpNbp2
Experiment: as above
Method in brief: as §1

Binder	SPOT peptide array binding signal intensity
B1	109 ± 68

Molecular target: SpPex13
Experiment: as above
Method in brief: as §1

Binder	SPOT peptide array binding signal intensity
B1	5.5 ± 2.1

Molecular target: SpRvs167
Experiment: as above
Method in brief: as §1

Binder	SPOT peptide array binding signal intensity
B1	195 ± 91

Molecular target: SpSla1-D1-D2
Experiment: as above
Method in brief: as §1

Binder	SPOT peptide array binding signal intensity
B1	10.2 ± 3.9

Molecular target: SpSla1-D3
Experiment: as above
Method in brief: as §1

Binder	SPOT peptide array binding signal intensity
B1	2.5 ± 0.71
